Reference: PubChem BioAssay AID1851 (National Center for Advancing Translational Sciences (NCATS), 2009)
Several values for one entry are separate records, joined by “and”; a condition that tells them apart may be missing. Equal values may be shown once. Hit rate of the full screen: of about 16,000 compounds, about 2,600 (16%) were called active. Roughly 20% stayed inconclusive and do not appear here. Calls follow the shape of the dose curve; as a rule, active = well fitted curve in the direction sought with a large enough effect; inconclusive = small, poorly fitted or top-dose-only effect, or effect the other way; inactive = no such curve, though single readings can be large or run the other way. These entries were drawn from the full list.
% is scaled to controls: 0 for no effect and ±100 for the full control effect.

These molecules were tested against Cytochrome P450 2D6 (Homo sapiens) (UniProt P10635) (assay: Cytochrome panel assay with activity outcomes). Conditions: recombinant CYP, pro-luciferin dealkylation, luminescence, p450-cyp2d6; series mostly up to 57.1 µM.
Cytochrome P450 2D6 (Homo sapiens), sequence (P10635 whole entry, looked up): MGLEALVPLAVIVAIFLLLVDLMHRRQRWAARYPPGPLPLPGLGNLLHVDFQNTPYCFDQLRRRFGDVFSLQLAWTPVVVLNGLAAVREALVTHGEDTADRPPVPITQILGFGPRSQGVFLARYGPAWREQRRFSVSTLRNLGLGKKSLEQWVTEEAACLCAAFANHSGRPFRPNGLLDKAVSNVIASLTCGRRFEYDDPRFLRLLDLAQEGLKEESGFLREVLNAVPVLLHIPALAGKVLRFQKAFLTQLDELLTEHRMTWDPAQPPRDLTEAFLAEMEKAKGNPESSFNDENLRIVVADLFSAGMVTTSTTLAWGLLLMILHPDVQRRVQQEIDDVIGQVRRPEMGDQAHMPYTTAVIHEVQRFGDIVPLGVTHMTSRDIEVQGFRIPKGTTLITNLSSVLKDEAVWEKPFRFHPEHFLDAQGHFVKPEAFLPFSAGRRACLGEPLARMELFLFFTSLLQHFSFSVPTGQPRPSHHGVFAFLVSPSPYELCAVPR
With `O=C1Nc2ccc([N+](=O)[O-])cc2C1(O)N1CCCCCC1` (stereo not given) the AC50 was “inactive”. `Nc1nc(SCC(=O)O)[nH]c(=O)c1N` was tested, and the activity, negative = inhibition was 11% [at 11.4 µM] (inactive). `O=C(O)c1cc(N=Cc2ccccc2O)cc(C(=O)O)c1` was tested, and the activity, negative = inhibition was 7.13% [at 11.4 µM] (inactive). With `O=C(Cc1ccccc1)NC(=S)Nc1cc(C(F)(F)F)ccc1Cl` the AC50 was “inactive”. `Cc1cccc([C@@H]2CN(C)CCc3c2cc(O)c(O)c3Cl)c1` was tested, and the AC50 was “inactive”. For `COC(=O)CNC(c1ccccc1Cl)c1cc(Br)ccc1NC(=O)CCN1CCOCC1` (stereo not given), the AC50 was “inactive”. `Cc1cc(C(C)(C)C)c(OCCCN2CCOCC2)c(C(C)(C)C)c1` was tested, and the AC50 was 2 µM (active). With `CC(C)(C)N1C(=O)[C@H]2[C@@H]3[C@H](O)C=CC(=O)[C@H]3CC[C@H]2C1=O` the activity, negative = inhibition was 7.58% [at 11.4 µM] (inactive). In the case of `Cc1nc(Cl)c(C#N)cc1-c1ccccc1`, the AC50 is reported as “inactive”. For `CC(C)(C)C(=O)N1CCc2cc(-c3csc(N)n3)ccc21`, the AC50 was “inactive”. `Cc1csc(NC(=O)CNS(=O)(=O)c2cccs2)n1` was tested, and the AC50 was “inactive”. With `O=C(c1cnccn1)N1CCC[C@@]2(CCN(Cc3ccncc3)C2)C1` the AC50 was “inactive”. In the case of `Cc1c2c(nc3c(C(=O)NC4CCCC4)cnn13)CCCC2`, the AC50 is reported as “inactive”. With `CN1CC[C@H](CN2c3ccccc3Sc3ccccc32)C1` the AC50 was 0.126 µM (active). In the case of `O=c1c(-c2ccccc2)nc2cnc(N3CCOCC3)nc2n1Cc1cccs1`, the AC50 is reported as “inactive”. In the case of `O=c1[nH]ncc2c3ccccc3n(Cc3ccccc3)c12`, the AC50 is reported as “inactive”. `Nc1c(S(=O)(=O)O)cc(Nc2cccc(S(N)(=O)=O)c2)c2c1C(=O)c1ccccc1C2=O` was tested, and the activity, negative = inhibition was -9.77% [at 11.4 µM] (inactive). For `N[C@@H](Cc1ccc(O)c(O)c1)C(=O)O`, the AC50 was “inactive”. For `C=CCN=C1CC(C)(C)CC(=O)/C1=C(/O)CCC(=O)OC`, the AC50 was “inactive”. In the case of `Cc1cc2nc(SCCOC(=O)Nc3ccc(Cl)cc3)nc(C)c2cc1C`, the AC50 is reported as 8.91 µM (active). With `Cn1c(=O)c2cn(-c3ccccc3)cc2n(C)c1=O` the AC50 was “inactive”. In the case of `N#C/C(=C\c1cc(Cl)cc(Cl)c1O)C(=O)NC1CCCCC1`, the AC50 is reported as “inactive”. For `CS(=O)(=O)N1CCC2(CC1)CN(C(=O)Nc1cccc(C#N)c1)C2`, the AC50 was “inactive”. With `CC[C@@H]1CN2CCc3cc(OC)c(OC)cc3[C@H]2C[C@@H]1C[C@H]1NCCc2cc(OC)c(OC)cc21` the AC50 was “inactive”. For `Cc1ccccc1-c1cc(C(=O)Nc2nc3c(s2)CCCC3)c2ccccc2n1`, the AC50 was “inactive”. `CCCCC1=NN2C(=N)CC(=O)N=C2S1` was tested, and the AC50 was “inactive”. `C/C(CCN1CCCc2nc(C)c(C)cc21)=N\OC[C@@H](O)[C@@H]1O[C@@H]2OC(C)(C)O[C@@H]2[C@H]1O` was tested, and the activity, negative = inhibition was 1.91% [at 11.4 µM] (inactive). For `NS(=O)(=O)c1ccc(N=Nc2nc3[nH]c(=O)[nH]c(=O)c3[nH]2)cc1`, the activity, negative = inhibition was 15.1% [at 11.4 µM] (inactive). With `Cc1noc(NC(=O)Nc2ccccc2F)c1C#N` the activity, negative = inhibition was 0.368% [at 11.4 µM] (inactive). For `CCC/C=C(\CCC)C(NS(=O)(=O)c1ccc(C(F)(F)F)cc1)c1ccc(-c2ccccc2)cc1` (stereo not given), the AC50 was “inactive”. With `Cc1ccc(C(=O)N2CCN(C3c4cccc5cccc(c45)C3NS(=O)(=O)c3ccccc3)CC2)cc1` (stereo not given) the AC50 was 2.82 µM (active). For `Cn1c(-c2sccc2OCc2ccccc2)n[nH]c1=S`, the AC50 was “inactive”. For `COc1ccc(Nc2nc(N3CCCCC3)c3ccccc3n2)cc1`, the AC50 was 1.58 µM (active). `CC(C)(C)N(NC(=O)Nc1ccccc1)C(=O)c1ccccc1Cl` was tested, and the AC50 was “inactive”. `O=C(N/C(=C/c1ccc(Br)cc1)c1nc2ccccc2[nH]1)c1ccco1` was tested, and the AC50 was 12.6 µM (active). In the case of `CNC(=O)/C(C#N)=c1\s/c(=C/C(=O)OC)c(=O)n1-c1ccccc1`, the AC50 is reported as “inactive”. `Cc1ccc(S(=O)(=O)Oc2cc(N)c3c(n2)CCC3)cc1` was tested, and the activity, negative = inhibition was -20.4% [at 11.4 µM] (inactive). For `Cc1c(Br)c([N+](=O)[O-])nn1CC(=O)NCc1ccccn1`, the AC50 was “inactive”. In the case of `CCC(C)NC(=O)C1CCCN(C(=O)NC2CCCCC2)C1` (stereo not given), the AC50 is reported as “inactive”. In the case of `COc1ccc(NC(=O)C(=O)NNC(=O)c2cccs2)c(OC)c1`, the AC50 is reported as “inactive”. With `CC(=O)c1cc2c(cc1NC(=O)CCCC(=O)O)OCO2` the AC50 was “inactive”. For `Cc1noc(C)c1C(=O)N1CCC[C@@]2(CCN(c3ncccn3)C2)C1`, the AC50 was “inactive”. For `COC(=O)[C@@]1(Cc2ccc(F)cc2)[C@H]2c3cc(C(=O)N4CCCC4)n(CCc4ccc(OC)c(Br)c4)c3C[C@H]2CN1C(=O)c1ccccc1`, the AC50 was “inactive”. In the case of `O=C(Nc1cccc(C(=O)Nc2ccc(S(=O)(=O)O)c3cc(S(=O)(=O)O)cc(S(=O)(=O)O)c23)c1)Nc1cccc(C(=O)Nc2ccc(S(=O)(=O)O)c3cc(S(=O)(=O)O)cc(S(=O)(=O)O)c23)c1`, the AC50 is reported as “inactive”. `COc1ccc(-c2cc(C(F)(F)F)nc(SCc3cccc(C(=O)O)c3)n2)cc1` was tested, and the AC50 was “inactive”. `O=C(Nc1ccc(Oc2ccccc2)cc1)C1CCN(c2c3c(nc4ncnn24)CCC3)CC1` was tested, and the AC50 was 12.6 µM (active). With `Cc1cc(Br)cc(C)c1OCCCCN(C)C` the AC50 was 2 µM (active). With `CCCCn1cnc2c(cnn2-c2ccc(F)cc2)c1=O` the AC50 was “inactive”. In the case of `O=S(Cc1ccccc1)CC(O)(c1ccccc1)c1ccccc1` (stereo not given), the AC50 is reported as 2.24 µM (active). In the case of `O=C(O)c1ccc(SSc2ccc(C(=O)O)cn2)nc1`, the activity, negative = inhibition is reported as -10.6% [at 11.4 µM] (inactive). For `Cn1cc(/C=N/n2cnc3sc4c(c3c2=O)CCCC4)c2ccccc21`, the AC50 was “inactive”. For `COc1ccc(C[C@H](N)C(=O)N[C@@H]2[C@H](O)[C@H](n3cnc4c(N(C)C)ncnc43)O[C@@H]2CO)cc1`, the AC50 was “inactive”. With `COc1ccc(NCc2nnc(SCc3ccccc3)n2-c2ccc(OC)cc2)cc1` the AC50 was “inactive”. For `COCCn1c(=O)c(-c2cn(C)c3ccccc23)nc2cncnc21`, the AC50 was “inactive”. With `N#Cc1nc(-c2ccc(OCc3ccccc3)cc2)oc1NCCN1CCOCC1` the AC50 was “inactive”. `Cn1cccc1C(=O)N1CCC2(CC1)CCN(c1ccccc1)CC2` was tested, and the AC50 was “inactive”. `O=C(Nc1ccc(Cl)cc1)c1cnc(-c2ccccc2)nc1-c1ccccc1` was tested, and the AC50 was “inactive”. With `COCC(=O)N1CCN(c2ccc([N+](=O)[O-])cc2)CC1` the AC50 was “inactive”. In the case of `Cc1cc(=O)oc(C)c1C(=O)Nc1ccc(Cl)cn1`, the AC50 is reported as “inactive”. For `CC(=O)Nc1c(C(=O)N2CCOCC2)cnn1-c1ccc(C)c(C)c1`, the AC50 was “inactive”. With `COc1ccc(Oc2ncc3nc(-c4cn(C)c5ccccc45)c(=O)n(C)c3n2)cc1` the AC50 was “inactive”. With `CCCCn1nc2cc(C(=O)NCC3CC3)ccc2c1OCC` the AC50 was “inactive”. With `Nc1nc2c(nc(Br)n2[C@@H]2O[C@H]3COP(=O)(O)O[C@@H]3[C@H]2O)c(=O)[nH]1` the AC50 was “inactive”. For `COc1ccc(NC(=O)N2CCC3(CC2)CCN(C(=O)c2cccc(F)c2)CC3)cc1`, the AC50 was “inactive”. With `Cc1noc(C)c1C(=O)N1CCC[C@@]2(CCN(C(=O)NC(C)C)C2)C1` the AC50 was “inactive”. With `CCN(CC)C(=O)N1CCN(C)CC1` the AC50 was “inactive”. For `C/C=C\C[C@H](C)[C@H](O)[C@H]1C(=O)N[C@@H](CC)C(=O)N(C)CC(=O)N(C)[C@@H](CC(C)C)C(=O)N[C@@H](C(C)C)C(=O)N(C)[C@@H](CC(C)C)C(=O)N[C@@H](C)C(=O)N[C@@H](C)C(=O)N(C)[C@@H](CC(C)C)C(=O)N(C)[C@@H](CC(C)C)C(=O)N(C)[C@@H](C(C)C)C(=O)N1C`, the AC50 was “inactive”. In the case of `CCCCC/C=C\C[C@H](O)/C=C\c1cccc(C[C@H](O)CCCCO)n1`, the AC50 is reported as “inactive”. For `N#CC(=C1CCCC1)c1nc(-c2ccccc2)cs1`, the AC50 was “inactive”. With `O=C1C(CCS(=O)c2ccccc2)C(=O)N(c2ccccc2)N1c1ccccc1` (stereo not given) the AC50 was “inactive”. In the case of `COCC(=O)Nc1c(I)c(C(=O)NC[C@@H](O)CO)c(I)c(C(=O)N(C)C[C@@H](O)CO)c1I`, the AC50 is reported as “inactive”. With `CC1(C)Cc2c(ccc3ccccc23)C(=O)N1` the AC50 was “inactive”. For `O=[N+]([O-])c1ccc(N2CCCCC2)c(Cl)c1N1CCCCC1`, the AC50 was “inactive”. With `CC(/C=N/n1c(-c2cccnc2)n[nH]c1=S)=C\c1ccccc1` the AC50 was 7.08 µM (active). With `c1ccc(SCCc2ccncc2)cc1` the AC50 was 2.82 µM (active) and 1.26 µM (active). `CN1CCN(c2ncc3nc(-c4cc(F)cc(F)c4)c(=O)n(C)c3n2)CC1` was tested, and the AC50 was “inactive”. For `O=C1c2ccccc2N[C@H](c2cc(Cl)cc(Cl)c2O)N1CCc1ccccn1`, the activity, negative = inhibition was 15% [at 11.4 µM] (inactive). `O=C(NCCNC[C@@H](O)COc1ccc(O)cc1)N1CCOCC1` was tested, and the AC50 was “inactive”. In the case of `CCOC(=O)c1cccc(NC(=O)COc2ccc([N+](=O)[O-])cc2)c1`, the AC50 is reported as 1.41 µM (active). With `Fc1ccc(-c2[nH]ncc2-c2nnnn2-c2ccccc2)c(F)c1` the AC50 was “inactive”. `O=C(N/N=C/c1ccc([N+](=O)[O-])o1)c1cc(-c2ccncc2)nc2ccccc12` was tested, and the AC50 was 14.1 µM (active). For `O=C1CC[C@H](NC(=O)c2ccccc2)C(=O)N1`, the activity, negative = inhibition was 1.49% [at 11.4 µM] (inactive). In the case of `Cn1c(=N)c(S(=O)(=O)c2ccc(F)cc2)cc2c(=O)n3ccccc3nc21`, the AC50 is reported as 3.16 µM (active). `CCNc1ncc2nc(-c3cc(F)cc(F)c3)c(=O)n(CCOC)c2n1` was tested, and the AC50 was 0.316 µM (active). `NC(N)=[N+]1CCc2ccccc2C1` was tested, and the AC50 was “inactive”. For `O=S(=O)(Nc1cccnc1Cl)c1ccc2c(c1)OCCO2`, the AC50 was “inactive”. In the case of `CN(C)CCSCCO`, the activity, negative = inhibition is reported as 7.16% [at 11.4 µM] (inactive). In the case of `COC(=O)Cn1c(=O)c2c(nc(Br)n2Cc2ccccc2Cl)n(C)c1=O`, the AC50 is reported as “inactive”. For `COc1cccc(-c2nc(NC3CCNCC3)c3ccccc3n2)c1`, the AC50 was “inactive”. In the case of `CCOc1ccc(N=C2NC(=O)C(CC(=O)O)S2)cc1` (stereo not given), the AC50 is reported as “inactive”. For `CCC(=O)OCc1c(C(F)(F)F)nn(C)c1Sc1ccc(F)cc1`, the AC50 was “inactive”. `O=S(=O)(Nc1ccc(Cc2ccncc2)cc1)c1ccc(Cl)c(Cl)c1` was tested, and the AC50 was 1 µM (active). With `Cn1c(=O)c(-c2ccc(Cl)cc2)nc2cncnc21` the AC50 was “inactive”. With `Cn1cccc1C(=O)N1CCC2(CCCN(c3ccccc3)C2)CC1` the AC50 was “inactive”. With `CC(C)(C)CC(C)(C)c1cc(O)c(O)c(CN2CCCCC2)c1` the activity, negative = inhibition was -16.1% [at 11.4 µM] (inactive).
